sEH inhibitor – inhibitors of human soluble epoxide hydrolase. P34913. recombinant human sEH enzymatic activity assay. AID 707. actives 0.34% (n = 91,000). inhibition, % at 2 µM; in the data active means inhibition above about 80%
CYP2C9 act – CYP2C9 (human) activation | P11712 | recombinant CYP2C9, luciferin-H conversion, luminescence; hits give high values; factor 1 = untreated enzyme, 0 = blocked | actives 1.4% (n = 96,000) | AID 1024 | activation factor at 5 µM;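 active means activation factor of 2 or more for CYP2C9 at a 5 µM dose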
Target sequence (P11712 whole entry, looked up): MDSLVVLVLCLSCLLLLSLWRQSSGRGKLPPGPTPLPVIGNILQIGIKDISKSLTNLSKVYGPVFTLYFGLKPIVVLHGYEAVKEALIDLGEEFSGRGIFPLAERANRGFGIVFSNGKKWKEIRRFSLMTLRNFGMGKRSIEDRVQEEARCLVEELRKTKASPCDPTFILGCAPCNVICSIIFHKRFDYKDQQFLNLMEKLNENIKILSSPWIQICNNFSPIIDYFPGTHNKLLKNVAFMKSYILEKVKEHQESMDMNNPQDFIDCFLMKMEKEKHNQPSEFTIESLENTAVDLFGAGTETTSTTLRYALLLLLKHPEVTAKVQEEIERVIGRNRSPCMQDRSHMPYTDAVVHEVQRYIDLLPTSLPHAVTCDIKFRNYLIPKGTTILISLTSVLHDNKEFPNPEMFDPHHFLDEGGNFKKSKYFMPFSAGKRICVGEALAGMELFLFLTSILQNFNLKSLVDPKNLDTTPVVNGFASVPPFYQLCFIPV
CYP2C19 inh – inhibitors of human CYP2C19 | P33261 | CYP2C19 Supersomes, luciferin-H EGE luminescence, 30 min | inhibition, % at 5 µM | actives 21% (n = 96,000) | AID 778;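 active means CYP2C19 inhibition above a set limit at 5 µM in the primary screen, cut at about 50% in these data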
CYP2C9 inh – human CYP2C9 inhibition; P11712; CYP2C9 Supersomes, luciferin-H conversion, luminescence; inhibition, % at 5 µM; actives 20% (n = 96,000); AID 777;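 active means blocking of liver enzyme CYP2C9 beyond about 50% at 5 µM, limit read from the data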
sEH activator – soluble epoxide hydrolase (human) activation | P34913 | purified human sEH enzymatic activity, activator screen | activation, % at 2 µM | actives 0.04% (n = 91,000) | AID 717; in the data active means activation above about 37%
CYP2C19 activ – cytochrome P450 2C19 (human) activation | recombinant CYP2C19, luciferin-H EGE luminescence; hits give high values; 0 = fully inhibited enzyme, 1 = untreated enzyme | 96,000 tested, under 10 active | activation factor at 5 µM;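 active means activation factor of at least 2 at 5 µM in the primary screen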
Numbers stand for hits; i = inactive; nt = no result shown. Shown are actives, neighbours in structure and some others; about 27% of the full set was active somewhere.

SMILES	sEH inhibitor	CYP2C9 act	CYP2C19 inh	CYP2C9 inh	sEH activator	CYP2C19 activ
Cc1occc1-c1nnc(SCC(=O)NC2CCCC2)n1-c1ccccc1	i	nt	nt	nt	i	nt
Cc1cccc(Nc2nc(-c3ccc4c(c3)OCCO4)cs2)c1	i	i	i	86.3	i	i
COc1ccccc1OCc1ccc(C(=O)NCC2CCCO2)o1 (configuration not stated)	i	i	i	i	i	i
Cc1cc(C)cc(CC2CC(=O)N(c3ccc4c(c3)OCCO4)C2=O)c1 (configuration not stated)	i	i	i	i	i	i
C1CCCN(CCCCN2CCCCCC2)CC1	i	i	i	i	i	i
Cc1ccc(Nc2nc(Nc3ccc(C)cc3)nc(SC3=NCCS3)n2)cc1	i	i	i	86	i	i
Cc1ccc(-c2c3c(nc4sc(C(N)=O)c(N)c24)CCC3)cc1	i	i	i	i	i	i
O=c1oc2ccccc2n1CCn1c2ccccc2c2nc3ccccc3nc21	i	i	78	64	i	i
COc1ccc(C(=O)N(CC2CCCO2)C(C(=O)NC2CCCC2)c2ccc(Cl)cc2)cc1OC (configuration not stated)	i	i	i	i	i	i
Cc1ccc(-c2c(C)sc(=NC(=O)c3ccco3)n2C)cc1	i	i	i	77	i	i
CCOC(=O)N1CCN(S(=O)(=O)N(C)C)CC1	i	i	i	i	i	i
O=C(CCCSc1nc2ccccc2s1)NCc1ccco1	nt	i	76	i	nt	i
COc1cc(C2Nc3ccc4ncccc4c3C3=C2C(=O)CC(C)(C)C3)cc(OC)c1O (configuration not stated)	i	i	63.4	76.0	i	i
Cc1cccn2cc(-c3ccccc3)nc12	nt	i	i	i	nt	i
CN(C)c1ccc(C(c2nnnn2C(C)(C)C)N2CCN(C(=O)c3ccco3)CC2)cc1 (configuration not stated)	i	i	61	i	i	i
CCN(CC)S(=O)(=O)c1ccc(N2CCCCC2)c(C(=O)Nc2ccccc2N2CCOCC2)c1	i	i	59	i	i	i
NC(=O)CN1CCOCCOCCN(CC(N)=O)CCOCCOCC1	i	nt	nt	nt	i	nt
O=C1C2C3C=CC([C@@H]2C(=O)N1c1nccs1)C31CC1 (some centres not stated)	i	i	76.4	i	i	i
Cc1ccc(C(=O)Nc2ccc3nc(C)sc3c2)s1	i	i	i	87	i	i
Cc1onc(-c2ccccc2Cl)c1C(=O)OCC(=O)Nc1ccc2c(c1)OCO2	nt	i	99	88	nt	i
CC1=C(C#N)CCC(=O)N1Cc1c(C)cc(C)cc1C	i	i	i	i	i	i
CC(=O)C1C(=O)C=C(c2ccco2)CC1c1ccccc1 (configuration not stated)	nt	i	i	i	nt	i
COc1ccc(/C=N/NC(=O)c2ccn[nH]2)cc1COc1ccc(Cl)cc1	i	i	i	i	i	i
Cc1sc(-n2c(C)cc(/C=N/n3cnnc3)c2C)c(C#N)c1C	i	i	89	83	i	i
O=C(c1ccc(Cl)cc1)C1C2C(=O)N(c3ccccc3)C(=O)C2C2CCCN21 (configuration not stated)	i	i	78.9	78.5	i	i
SMILES	sEH inhibitor	CYP2C9 act	CYP2C19 inh	CYP2C9 inh	sEH activator	CYP2C19 activ
CCC(c1nnnn1Cc1ccco1)N(Cc1cc2cc(C)cc(C)c2[nH]c1=O)CC1CCCO1 (configuration not stated)	i	i	74	79	i	i
COc1ccc(N2CCN(Cc3nc(N)nc(Nc4ccc(C)c(Cl)c4)n3)CC2)cc1	i	i	59	68	i	i
CC1(C)Oc2ccc(C(=O)N3CCCC3)cc2N(CC(=O)NCc2ccccc2)C1=O	i	i	i	i	i	i
CCCCN(CC)S(=O)(=O)c1ccccc1	i	i	81.0	i	i	i
CCNc1nc(NC(C)C)nc(Oc2ccc(/C=N/O)cc2)n1	i	i	i	69	i	i
CCn1nnnc1SCC(=O)c1ccc(C)cc1	i	nt	nt	nt	i	nt
CCC(C)n1cnc2c(=O)oc3ccccc3c21 (configuration not stated)	i	i	i	i	i	i
O=C(Nc1ccc2c(c1)CCC2)c1cc2ccccc2o1	i	i	i	i	i	i
COc1cccc(-c2cc3c(-n4cccc4)ncnc3o2)c1	i	i	i	i	i	i
N#CCC(=O)NCCCOC(=O)Nc1ccc(Cl)c(Cl)c1	i	i	i	i	i	i
CC(Sc1nc(N2CCOCC2)nc(N2CCOCC2)n1)C(=O)Nc1ccccc1 (configuration not stated)	nt	i	i	79.3	nt	i
O=C1c2ccccc2C(Nc2ccc3c(c2)OCO3)N1Cc1ccc2c(c1)OCO2 (configuration not stated)	i	i	88	97	i	i
CC1(C)CC(=O)c2cc(OCC(=O)NCCCN3CCN(c4ccccc4F)CC3)ccc2O1	i	i	i	i	i	i
O=C(CSC1=NCCS1)N1CCCC1	nt	i	i	i	nt	i
